The values that follow come from PubChem BioAssay (NCATS).

Inconclusive results are not listed. A call without a number means that no potency is given here. The source made the active and inactive calls. Calls come from the whole dose curve; as a rule, active = well fitted inhibition curve with a large enough effect; inconclusive = small, poorly fitted or top-dose-only effect; inactive = no such curve, though single readings can be large or run the other way.
Potency is the fitted concentration of half-maximal effect.

The test is described as follows: Primary qHTS for inhibitors of nuclear receptor binding SET domain protein 2 (NSD2) in an RCH-ACV wild type WT cells (2C) (AID 1645877). Note: nearly all actives have a fitted effect of over 70% in size. The conditions noted are these: RCH-ACV (leukaemia line) NSD2 WT (2C) viability, CellTiter-Glo, 72 h; series mostly up to 44.9 µM. (In general: qHTS replaces the single test concentration by a dilution series.)
Regarding `NN=C(N)N`, the Potency result is “inactive”.
Under `CC(C)NCC(O)c1ccccc1Cl` (centres undefined) stands “inactive”.
`CC(C)(C)NCC(O)c1cc(Cl)c(N)c(Cl)c1` (centres undefined): the Potency entry is “inactive”.
Under `CCC(COC(=O)c1cc(OC)c(OC)c(OC)c1)(c1ccccc1)N(C)C` (centres undefined) stands “inactive”.
Under `CCCC1CCCCN1` (centres undefined) stands “inactive”; under `Cn1cc(C2=C(c3cn(C4CCN(Cc5ccccn5)CC4)c4ccccc34)C(=O)NC2=O)c2ccccc21`, “inactive”; under `CC(CCc1ccccc1)NC(C)C(O)c1ccc(O)cc1` (centres undefined), “inactive”.
In the case of `Cc1cccc(C)c1NC(=O)CN1CCCC1=O` it was “inactive”; in that of `NCC1(CC(=O)O)CCCCC1`, “inactive”; in that of `Cc1sc2c(c1C)C(c1ccc(Cl)cc1)=N[C@@H](CC(=O)OC(C)(C)C)c1nnc(C)n1-2`, 263 nM (active).
As for `CC(C)=CC1C(C(=O)OCc2cccc(Oc3ccccc3)c2)C1(C)C` (centres undefined), the Potency entry was “inactive”.
In the case of `C#CCN(C)[C@H](C)Cc1ccccc1` it was “inactive”; in that of `OCCOc1ccccc1`, “inactive”; in that of `FC(F)(F)c1cccc(C2=CCN(CCc3ccc4ccccc4c3)CC2)c1`, “inactive”.
